# Source: PubChem BioAssay (NCATS)
# Values without a mark were called inactive. Records with an inconclusive call do not appear. Active and inactive are the calls of the source. Unless noted, calls follow the shape of the dose curve; as a rule, active = well fitted curve in either direction with a large enough effect (not every such curve was filed as active); inconclusive = small, poorly fitted or top-dose-only effect, or another doubt; inactive = flat fitted curve, though single readings scatter.
# Assays:
# [1] = biological target: Lysosomal acid glucosylceramidase (Homo sapiens) (UniProt P04062); assay: Glucocerebrosidase-p2 (AID 348; in the data active = potency below about 10 µM; also: potency is read from the fitted curve at half-maximal effect); conditions: purified GBA, blue fluorogenic substrate, 40 min
# How it was run: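 Compounds titrated from 0.6 nM upwards against 0.2 nM enzyme in pH 5.9 citric acid/KH2PO4, taurocholate, tween-20; blue fluorogenic substrate 80 uM, 40 min room temperature, stopped and read Ex 365/Em 440 for AC50.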
# [2] = AP1 Signaling Pathway (AID 357); conditions: ME-180 AP-1-bla reporter, EGF-induced, beta-lactamase ratio, 5 h; at 7.69 µM (top of the series) unless noted; also: % is scaled to controls: 0 for no effect and ±100 for the full control effect
# How it was run: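 ME-180 cells with beta-lactamase reporter under AP-1 response element, stimulated with EC50 EGF; compounds tested in titration series, 5 h at 37 °C. CCF4 substrate added 2.5 h at room temperature; 460/530 nm emission ratio gave %activity and AC50.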
# [3] = Stat Signaling Pathway (AID 446); conditions: ME-180 SIE beta-lactamase reporter, IL-6 stimulated, 5 h; at 7.69 µM (top of the series) unless noted;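 also: ME-180 cervical cancer cells given 40 pM IL-6 alongside compound; SIE-controlled beta-lactamase reporter measured as 460/530 nm FRET emission ratio; % is scaled to controls: 0 for no effect and ±100 for the full control effect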
# How it was run: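 Reporter line: ME-180 cervical carcinoma, SIE-beta-lactamase. Treatment: compound with 40 pM IL-6, 5 hrs, 37 C, in low-serum OPTI-MEM with 10 mM HEPES pH 7.3. Detection: 460/530 nm fluorescence.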
# [4] = biological target: Glucocorticoid receptor (Homo sapiens) (UniProt P04150); assay: GR-GFP Redistribution (AID 450;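 active = compounds whose dose series gives a full or clear partial fitted curve of increased nuclear translocation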; also: potency is read from the fitted curve at half-maximal effect); conditions: U2OS GR-GFP nuclear translocation, laser cytometry, 2 h
# [5] = biological target: Glucocorticoid receptor (Homo sapiens) (UniProt P04150); assay: GR-EFC Redistribution (AID 451; calls by dose curve; also: potency is read from the fitted curve at half-maximal effect); conditions: CHO-K1 GR-EFC translocation, beta-gal luminescence, 2 h
# How it was run: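 CHO-K1 cells expressing nuclear EA and GR-ED fragments of b-gal; compounds titrated up to 46 uM final, 2 h at 37 C. GR nuclear translocation read as complemented b-gal luminescence after 1 h RT detection.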
# [6] = biological target: Mitogen-activated protein kinase 10 (Mus musculus) (UniProt Q61831); assay: JNK3 AlphaScreen Assay (AID 530); conditions: JNK3 lysate, c-Jun phosphorylation; series mostly up to 11.4 µM;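 also: kinase came from lysate of stimulated human HepG2 cells; signal reports phosphorylation of biotinylated GST-cJun 1-79 at Ser73 with 10 µM ATP; % is scaled to controls: 0 for no effect and ±100 for the full control effect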
# How it was run: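 Pre-activated (IL-1β/TNFα) JNK3 in HepG2 lysates phosphorylates biotin-GST-cJun(1-79), 10 uM ATP; anti-phospho-cJun(Ser73) AlphaScreen read at room temperature, pH 7.6 Tris buffer. Compounds pre-incubated 15 min as titrations.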
# [7] = biological target: 3',5'-cyclic-AMP phosphodiesterase 4B (Homo sapiens) (UniProt Q07343); assay: qHTS Assay for Inhibitors of PDE-IV (AID 607; active = well fitted activation curve with a large enough effect in the main read-out, with a control signal flat, not every such curve was filed as active; also: % of control where 0% means no effect); conditions: HEK293 ACTOne CNG channel cells, membrane potential fluorescence; series mostly up to 22.9 µM
# How it was run: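 Cell-based read-out of cAMP via a modified cyclic nucleotide-gated channel and membrane potential dye (535/590 nm) in HEK293 cells expressing PDE4 endogenously. Compounds tested up to 22.9 uM final; 100 uM RO 20-1724 reference.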
# [8] = biological target: Cytochrome P450 3A4 (Homo sapiens) (UniProt P08684); assay: qHTS Assay for Inhibitors and Substrates of Cytochrome P450 3A4 (AID 884; active = well fitted curve in the direction sought with a large enough effect; an effect the other way counts as inactive or inconclusive; also: nearly all actives have a fitted effect of over 50% in size; also: potency is read from the fitted curve at half-maximal effect); conditions: recombinant CYP3A4, Luciferin-PPXE luminescence; series mostly up to 57.1 µM
# How it was run: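 20 nM human CYP3A4 with 25 uM Luciferin-PPXE (at KM) in 200 mM KPO4, preincubated 10 min with compound; NADPH regeneration started a 60 min RT reaction. Luciferin detected by luminescence, normalized to 57 uM ketoconazole as full inhibition.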
# [9] = biological target: Cytochrome P450 2C19 (Homo sapiens) (UniProt P33261); assay: qHTS Assay for Inhibitors and Substrates of Cytochrome P450 2C19 (AID 899; active = well fitted curve in the direction sought with a large enough effect; an effect the other way counts as inactive or inconclusive; also: potency is read from the fitted curve at half-maximal effect; nearly all actives have a fitted effect of over 60% in size); conditions: recombinant CYP2C19, luciferin-H EGE luminescence; series mostly up to 11.4 µM
# How it was run: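 5 nM human CYP2C19 with 10uM Luciferin-H EGE (at KM) in 50mM KPO4, compound preincubated 10 min at 37C, then NADPH regeneration for 60 min at 37C. Luciferin read by luminescence after detection reagent; normalized to 57uM ketoconazole as full inhibition.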
# [10] = biological target: Cytochrome P450 3A4 (Homo sapiens) (UniProt P08684); assay: qHTS Assay for Activators of Cytochrome P450 3A4 (AID 885; active = well fitted curve in the direction sought with a large enough effect; an effect the other way counts as inactive or inconclusive; also: nearly all actives have a fitted effect of over 65% in size); conditions: recombinant CYP3A4, Luciferin-PPXE luminescence, 60 min; series mostly up to 11.4 µM
# How it was run: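 Signal was normalized against complete inhibition by 57 uM ketoconazole. The reaction used 20nM CYP3A4 with 25uM Luciferin-PPXE, 10-min compound preincubation and a 60-min NADPH-supported step at RT.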
# [11] = qHTS Assay for Identification of Small Molecule Agonists for Hypoxia Response Element Signaling Pathway (AID 914; active = well fitted activation curve with a large enough effect in the signal ratio, with a control signal flat, not every such curve was filed as active; the % refers to the signal ratio; also: % of control where 0% means no effect); conditions: ME-180 (cervical carcinoma) HRE-bla reporter, beta-lactamase ratio, CoCl2, 17 h; activation: hits give high values
# How it was run: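 AC50 values come from titration-series %Activity, taken as the 460/530nm ratio of CCF4 fluorescence (excitation 405nm). CellSensor HRE-bla ME-180 cells were treated 17 hours at 37 C with compound plus an EC50 level of CoCl2.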
# [12] = biological target: Cytochrome P450 1A2 (Homo sapiens) (UniProt P05177); assay: p450-cyp1a2 (AID 410; calls by dose curve; also: potency is read from the fitted curve at half-maximal effect;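 as to activity change, negative = inhibition: -100% = full effect of reference inhibitor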); conditions: recombinant CYP1A2, luciferin-ME demethylation, luminescence; series mostly up to 11.4 µM
# How it was run: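 20nM CYP1A2 with 100uM Luciferin-ME (at Km) in 100mM KPO4; compound preincubated 10 min, NADPH regeneration added, 60 min at room temperature. Luciferin quantified by luminescence after detection reagent; normalized to 57 uM furafylline.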
# [13] = NFAT Signaling Pathway (AID 444); conditions: Jurkat NFAT-bla M1, carbachol, beta-lactamase ratio, 5 h; at 7.69 µM (top of the series) unless noted;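 also: carbachol stimulus at about its EC50 of 1 µM final; % is scaled to controls: 0 for no effect and ±100 for the full control effect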
# How it was run: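 Jurkat cells with NFAT-driven β-lactamase reporter and co-expressed M1 receptor, stimulated with carbachol (final 1 uM, ~EC50), compound titration, 5 h at 37 °C. CCF4 loaded 1 h at RT; 460/530 nm ratio gave %activity and AC50.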
# [14] = biological target: Cytochrome P450 2C9 (Homo sapiens) (UniProt P11712); assay: qHTS Assay for Inhibitors and Substrates of Cytochrome P450 2C9 (AID 883; active = well fitted curve in the direction sought with a large enough effect; an effect the other way counts as inactive or inconclusive; also: potency is read from the fitted curve at half-maximal effect; nearly all actives have a fitted effect of over 60% in size); conditions: recombinant CYP2C9, luciferin-H luminescence, 60 min; series mostly up to 11.4 µM
# How it was run: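 Human CYP2C9 (10nM) with Luciferin-H at 100uM (its KM) in 25mM KPO4; compound preincubated 10 min at 37C, then NADPH regeneration for 60 min at 37C. Luciferin read by luminescence after detection reagent; normalized to 57uM sulphaphenazole as full inhibition.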
# Sequence of Cytochrome P450 1A2 (Homo sapiens) (P05177 whole entry, looked up): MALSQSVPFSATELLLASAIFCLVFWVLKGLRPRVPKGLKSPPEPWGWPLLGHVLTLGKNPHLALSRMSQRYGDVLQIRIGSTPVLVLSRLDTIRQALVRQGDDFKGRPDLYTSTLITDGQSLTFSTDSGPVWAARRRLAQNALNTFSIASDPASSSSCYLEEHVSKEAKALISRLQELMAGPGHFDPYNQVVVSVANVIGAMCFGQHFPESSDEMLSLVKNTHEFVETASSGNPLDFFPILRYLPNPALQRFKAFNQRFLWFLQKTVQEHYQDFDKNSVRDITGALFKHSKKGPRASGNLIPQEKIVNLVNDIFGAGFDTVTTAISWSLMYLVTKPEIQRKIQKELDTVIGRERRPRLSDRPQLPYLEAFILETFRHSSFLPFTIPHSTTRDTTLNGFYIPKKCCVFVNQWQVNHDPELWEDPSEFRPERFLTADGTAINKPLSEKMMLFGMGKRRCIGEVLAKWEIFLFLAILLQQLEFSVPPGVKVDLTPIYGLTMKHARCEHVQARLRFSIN
# Sequence of 3',5'-cyclic-AMP phosphodiesterase 4B (Homo sapiens) (Q07343 whole entry, looked up): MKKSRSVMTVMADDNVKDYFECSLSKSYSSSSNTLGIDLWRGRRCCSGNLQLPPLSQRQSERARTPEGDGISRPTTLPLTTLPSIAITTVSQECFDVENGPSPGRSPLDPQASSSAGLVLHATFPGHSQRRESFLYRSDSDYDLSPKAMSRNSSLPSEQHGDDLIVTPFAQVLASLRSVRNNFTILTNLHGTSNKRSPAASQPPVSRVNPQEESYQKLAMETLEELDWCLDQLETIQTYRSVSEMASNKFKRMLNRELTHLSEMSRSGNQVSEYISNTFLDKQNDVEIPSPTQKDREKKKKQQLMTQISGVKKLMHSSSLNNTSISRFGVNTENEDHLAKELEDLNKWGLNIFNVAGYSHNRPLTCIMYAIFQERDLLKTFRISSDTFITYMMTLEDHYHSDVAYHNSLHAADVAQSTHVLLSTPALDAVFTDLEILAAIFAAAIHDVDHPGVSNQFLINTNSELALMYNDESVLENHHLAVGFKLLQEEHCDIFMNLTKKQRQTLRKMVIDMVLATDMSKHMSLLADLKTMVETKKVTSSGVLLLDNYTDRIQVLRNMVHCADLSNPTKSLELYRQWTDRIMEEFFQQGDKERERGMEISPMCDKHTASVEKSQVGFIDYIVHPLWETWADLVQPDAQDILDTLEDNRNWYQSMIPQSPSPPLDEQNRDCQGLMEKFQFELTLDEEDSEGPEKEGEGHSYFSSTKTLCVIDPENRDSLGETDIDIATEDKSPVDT
# Sequence of Glucocorticoid receptor (Homo sapiens) (P04150 whole entry, looked up, the tested form may be a part): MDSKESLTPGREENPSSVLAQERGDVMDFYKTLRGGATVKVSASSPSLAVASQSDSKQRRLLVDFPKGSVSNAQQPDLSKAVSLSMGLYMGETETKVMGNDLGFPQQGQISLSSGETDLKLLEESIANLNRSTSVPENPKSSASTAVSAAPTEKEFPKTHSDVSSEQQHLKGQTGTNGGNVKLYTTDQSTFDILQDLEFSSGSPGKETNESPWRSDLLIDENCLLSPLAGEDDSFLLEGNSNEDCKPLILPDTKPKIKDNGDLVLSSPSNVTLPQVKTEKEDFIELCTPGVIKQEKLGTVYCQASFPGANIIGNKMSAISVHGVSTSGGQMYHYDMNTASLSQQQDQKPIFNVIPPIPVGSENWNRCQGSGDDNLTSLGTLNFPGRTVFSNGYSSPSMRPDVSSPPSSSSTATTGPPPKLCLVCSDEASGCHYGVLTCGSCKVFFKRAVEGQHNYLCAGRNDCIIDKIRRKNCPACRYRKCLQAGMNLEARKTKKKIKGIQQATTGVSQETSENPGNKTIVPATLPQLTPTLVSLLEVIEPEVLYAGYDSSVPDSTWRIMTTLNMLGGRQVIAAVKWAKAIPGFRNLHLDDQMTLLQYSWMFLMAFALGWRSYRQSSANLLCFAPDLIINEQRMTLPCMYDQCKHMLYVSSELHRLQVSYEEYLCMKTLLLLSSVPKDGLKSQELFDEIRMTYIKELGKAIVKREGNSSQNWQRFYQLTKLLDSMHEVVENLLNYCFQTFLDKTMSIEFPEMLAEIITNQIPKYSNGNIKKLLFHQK
# Sequence of Cytochrome P450 3A4 (Homo sapiens) (P08684 whole entry, looked up): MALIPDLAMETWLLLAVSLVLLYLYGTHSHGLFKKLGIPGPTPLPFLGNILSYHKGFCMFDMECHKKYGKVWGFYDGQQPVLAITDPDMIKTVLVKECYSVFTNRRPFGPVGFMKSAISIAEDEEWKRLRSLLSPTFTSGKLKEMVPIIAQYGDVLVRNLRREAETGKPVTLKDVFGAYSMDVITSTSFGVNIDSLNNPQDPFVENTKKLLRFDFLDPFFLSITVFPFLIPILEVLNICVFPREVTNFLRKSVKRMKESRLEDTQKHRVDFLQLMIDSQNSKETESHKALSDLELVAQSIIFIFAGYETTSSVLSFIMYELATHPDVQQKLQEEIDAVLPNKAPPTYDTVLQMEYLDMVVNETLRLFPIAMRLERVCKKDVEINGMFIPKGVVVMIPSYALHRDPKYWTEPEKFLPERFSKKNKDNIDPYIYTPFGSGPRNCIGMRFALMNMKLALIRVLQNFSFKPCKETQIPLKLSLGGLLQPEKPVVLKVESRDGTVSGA
# Sequence of Cytochrome P450 2C19 (Homo sapiens) (P33261 whole entry, looked up): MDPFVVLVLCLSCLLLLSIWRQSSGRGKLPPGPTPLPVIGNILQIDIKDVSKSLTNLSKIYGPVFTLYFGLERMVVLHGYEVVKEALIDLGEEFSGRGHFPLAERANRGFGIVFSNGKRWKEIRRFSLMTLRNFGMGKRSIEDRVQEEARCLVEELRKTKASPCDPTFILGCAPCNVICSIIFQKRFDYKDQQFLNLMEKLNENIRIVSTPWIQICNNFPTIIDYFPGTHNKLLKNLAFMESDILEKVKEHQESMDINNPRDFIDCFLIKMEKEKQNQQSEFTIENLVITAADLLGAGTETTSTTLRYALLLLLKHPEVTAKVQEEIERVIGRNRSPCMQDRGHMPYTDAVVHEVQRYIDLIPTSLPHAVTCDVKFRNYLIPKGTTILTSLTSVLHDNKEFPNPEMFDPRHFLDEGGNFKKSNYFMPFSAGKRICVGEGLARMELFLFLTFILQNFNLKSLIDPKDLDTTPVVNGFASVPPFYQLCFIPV
# Sequence of Lysosomal acid glucosylceramidase (Homo sapiens) (P04062 whole entry, looked up): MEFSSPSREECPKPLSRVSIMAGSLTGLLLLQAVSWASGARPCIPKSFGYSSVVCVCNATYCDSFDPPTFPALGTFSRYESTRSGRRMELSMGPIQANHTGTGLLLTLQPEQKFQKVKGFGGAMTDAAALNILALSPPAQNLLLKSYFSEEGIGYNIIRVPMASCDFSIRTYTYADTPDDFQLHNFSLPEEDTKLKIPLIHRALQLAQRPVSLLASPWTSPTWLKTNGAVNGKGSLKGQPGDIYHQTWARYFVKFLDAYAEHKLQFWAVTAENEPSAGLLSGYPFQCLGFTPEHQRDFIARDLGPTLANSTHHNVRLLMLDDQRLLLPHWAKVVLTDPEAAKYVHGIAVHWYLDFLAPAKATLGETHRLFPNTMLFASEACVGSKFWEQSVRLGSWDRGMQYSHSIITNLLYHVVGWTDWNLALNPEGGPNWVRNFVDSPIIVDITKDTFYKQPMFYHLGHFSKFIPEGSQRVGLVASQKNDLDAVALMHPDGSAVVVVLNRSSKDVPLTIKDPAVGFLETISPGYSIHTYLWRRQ
# Sequence of Cytochrome P450 2C9 (Homo sapiens) (P11712 whole entry, looked up): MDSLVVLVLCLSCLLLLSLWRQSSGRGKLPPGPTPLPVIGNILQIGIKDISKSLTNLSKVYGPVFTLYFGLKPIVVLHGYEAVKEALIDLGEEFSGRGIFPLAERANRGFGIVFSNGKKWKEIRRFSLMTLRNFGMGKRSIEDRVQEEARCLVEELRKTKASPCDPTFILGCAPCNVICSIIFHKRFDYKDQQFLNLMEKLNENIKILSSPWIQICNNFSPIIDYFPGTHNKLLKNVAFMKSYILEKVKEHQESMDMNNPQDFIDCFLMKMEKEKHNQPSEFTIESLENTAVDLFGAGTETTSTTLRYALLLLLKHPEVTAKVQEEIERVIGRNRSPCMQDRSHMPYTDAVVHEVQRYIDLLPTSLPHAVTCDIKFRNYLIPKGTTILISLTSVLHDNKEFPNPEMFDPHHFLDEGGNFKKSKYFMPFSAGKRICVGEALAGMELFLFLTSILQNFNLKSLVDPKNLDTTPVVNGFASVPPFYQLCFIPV
smiles,measurement,setting,value
CSc1nc2cc(S(=O)(=O)N3CCCCC3)ccc2s1,Potency,[1],> 11.4 µM
same,"activity change, negative = inhibition",[2],-19.7%
same,"activity, negative = inhibition",[3],-6.1%
same,Potency,[4],> 46 µM
same,Potency,[5],> 9.22 µM
same,Potency,[6],inactive
same,Potency,[7],inactive
same,"activity change, negative = inhibition",[8],50.1% [at 11.4 µM]
same,Potency,[9],1.26 µM (active)
O=C1c2ccccc2C(=O)c2c(NC(=O)c3ccc4c5c(ncnc35)-c3ccccc3C4=O)cccc21,Potency,[1],> 11.4 µM
same,"activity change, negative = inhibition",[2],5.12%
same,"activity, negative = inhibition",[3],0.00925%
same,Potency,[4],> 46 µM
same,Potency,[5],> 9.22 µM
same,Potency,[6],inactive
same,Potency,[7],inactive
C=C(CC(=O)O)C(=O)O (tested in a mixture with another compound),Potency,[1],> 11.4 µM
same,"activity change, negative = inhibition",[2],6.49%
same,"activity, negative = inhibition",[3],-4.69%
same,Potency,[4],> 46 µM
same,Potency,[5],> 9.22 µM
same,Potency,[6],inactive
same,Potency,[7],inactive
Cc1cccc(C(=O)O)c1C[C@H]1NCC[C@H]2c3ccccc3N[C@@H]12,Potency,[1],> 11.4 µM
same,"activity change, negative = inhibition",[2],29.4%
same,"activity, negative = inhibition",[3],4.38%
same,Potency,[4],> 46 µM
same,Potency,[5],> 9.22 µM
same,Potency,[6],inactive
same,Potency,[7],inactive
COc1ccc(NCc2c(O)ccc3ccccc23)cc1,Potency,[1],> 11.4 µM
same,"activity change, negative = inhibition",[2],-6.4%
same,"activity, negative = inhibition",[3],-5.4%
same,Potency,[4],> 46 µM
same,Potency,[5],> 9.22 µM
same,Potency,[6],inactive
same,Potency,[7],inactive
CN(C)Cc1cc(C(F)(F)F)ccc1C(O)(c1ccccc1)c1ccccc1,Potency,[1],> 11.4 µM
same,"activity change, negative = inhibition",[2],19.8%
same,"activity, negative = inhibition",[3],9.65%
same,Potency,[4],> 46 µM
same,Potency,[5],> 9.22 µM
same,Potency,[6],inactive
same,Potency,[7],inactive
same,Potency,[8],0.794 µM (active)
same,Potency,[10],inactive
same,activation,[11],25.7%
O=C(O)c1ccccc1/C=N\N=C1c2ccccc2-c2ccccc21,Potency,[1],> 11.4 µM
same,Potency,[12],0.316 µM (active)
same,"activity change, negative = inhibition",[13],7.67%
same,"activity, negative = inhibition",[3],-13.9%
same,Potency,[4],> 46 µM
same,Potency,[5],> 9.22 µM
same,Potency,[6],inactive
same,Potency,[7],inactive
COc1ccc2c(=O)cc(-c3ccncc3)oc2c1OC,Potency,[1],> 11.4 µM
same,Potency,[12],1.58 µM (active)
same,"activity change, negative = inhibition",[13],2.62%
same,"activity, negative = inhibition",[3],-17.8%
same,Potency,[4],> 46 µM
same,Potency,[5],> 9.22 µM
same,Potency,[6],inactive
same,Potency,[7],inactive
same,Potency,[10],inactive
same,Potency,[9],1.58 µM (active)
COc1cc2c3cc1Oc1c(OC)c(OC)cc4c1[C@@H](Cc1ccc(O)c(c1)Oc1ccc(cc1)C[C@@H]3N(C)CC2)CN(C)C4,Potency,[1],> 11.4 µM
same,Potency,[12],inactive
same,"activity change, negative = inhibition",[13],-11.8%
same,"activity, negative = inhibition",[3],-1.76%
same,Potency,[4],> 46 µM
same,Potency,[5],> 9.22 µM
same,Potency,[6],inactive
same,Potency,[7],inactive
same,Potency,[10],inactive
CC1CCN(CC[S-])CC1.O.O.[Cl][Pt],Potency,[1],> 11.4 µM
same,"activity change, negative = inhibition",[2],29.8%
same,Potency,[4],> 46 µM
same,Potency,[5],> 9.22 µM
same,Potency,[6],inactive
same,Potency,[7],inactive
COc1cccc(Nc2ncc3ncc(=O)n(C4CC4)c3n2)c1,Potency,[1],> 11.4 µM
same,Potency,[12],0.631 µM (active)
same,"activity change, negative = inhibition",[13],-22.2%
same,"activity, negative = inhibition",[3],-24.1%
same,Potency,[4],> 9.22 µM
same,Potency,[5],> 46 µM
same,Potency,[6],inactive
same,Potency,[7],inactive
same,Potency,[10],inactive
O=[N+]([O-])c1ccc(CS(=O)Cc2ccccc2)cc1 (stereo unspecified),Potency,[1],> 11.4 µM
same,"activity change, negative = inhibition",[2],-8.79%
same,Potency,[4],> 46 µM
same,Potency,[5],> 9.22 µM
same,Potency,[6],inactive
same,Potency,[7],inactive
same,Potency,[9],1.26 µM (active)
CC[C@@H](Nc1ncnc2nc[nH]c12)C(=O)O,Potency,[1],> 11.4 µM
same,Potency,[12],inactive
same,"activity change, negative = inhibition",[13],-4.99%
same,"activity, negative = inhibition",[3],0.774%
same,Potency,[4],> 46 µM
same,Potency,[5],> 9.22 µM
same,Potency,[6],inactive
same,Potency,[7],inactive
Cc1c(Cl)cc(C(C)(C)C)c(O)c1Cc1c(C)c(Cl)cc(C(C)(C)C)c1O,Potency,[1],> 11.4 µM
same,"activity change, negative = inhibition",[2],10.4%
same,Potency,[4],> 46 µM
same,Potency,[5],> 9.22 µM
same,Potency,[6],inactive
same,Potency,[7],inactive
O=CN[C@@H](Cc1cnc[nH]1)C(=O)O,Potency,[1],> 11.4 µM
same,Potency,[12],inactive
same,"activity change, negative = inhibition",[13],2.87%
same,"activity, negative = inhibition",[3],0.427%
same,Potency,[4],> 46 µM
same,Potency,[5],> 9.22 µM
same,Potency,[6],inactive
same,Potency,[7],inactive
c1ccc2cc(NCNc3ccc4ccccc4c3)ccc2c1,Potency,[1],> 11.4 µM
same,Potency,[12],0.631 µM (active)
same,"activity change, negative = inhibition",[13],-15.6%
same,"activity, negative = inhibition",[3],-2.06%
same,Potency,[4],> 46 µM
same,Potency,[5],> 9.22 µM
same,Potency,[6],inactive
same,Potency,[7],inactive
same,Potency,[14],3.98 µM (active)
same,Potency,[10],inactive
same,Potency,[9],2.51 µM (active)
FC(F)(F)c1cc(NC(=S)N2c3ccccc3-n3cccc3[C@H]2c2cccnc2)cc(C(F)(F)F)c1,Potency,[1],> 11.4 µM
same,"activity change, negative = inhibition",[2],-2.69%
same,Potency,[4],> 46 µM
same,Potency,[5],> 9.22 µM
same,Potency,[6],inactive
same,Potency,[7],inactive
NCCSCCC(=O)O,Potency,[1],> 11.4 µM
same,Potency,[12],inactive
same,"activity change, negative = inhibition",[13],11.4%
same,"activity, negative = inhibition",[3],0.279%
same,Potency,[4],> 46 µM
same,Potency,[5],> 9.22 µM
same,Potency,[6],inactive
same,Potency,[7],inactive
C[C@]12CC[C@H]3c4ccc(O)cc4CC[C@@H]3[C@H]1CC[C@@H]2OC(=O)CCc1ccccc1,Potency,[1],> 11.4 µM
same,"activity change, negative = inhibition",[12],-13.8% [at 2.29 µM]
same,"activity change, negative = inhibition",[13],-14.3%
same,"activity, negative = inhibition",[3],-1.42%
same,Potency,[4],> 46 µM
same,Potency,[5],> 9.22 µM
same,Potency,[6],inactive
same,Potency,[7],inactive
